Screening results as filed in PubChem BioAssay.
SW480 rerep – inducers of DNA re-replication in SW480 colon cancer cells; SW480 DNA re-replication, Hoechst DNA content imaging, 48 h; Potency, µM (series often up to 46.1 µM), for the others: at the highest dose re-replication activation, usual class: activators; 340,000 compounds, 1.8% hits; AID 624297; further: potency means the concentration at half of the fitted maximal effect; % of control where 0% means no effect; nearly all actives have a fitted effect of over 55% in size
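Treated cells incubate 48 hr (37 C, 5% CO2), are stained 40 min with Hoechst, and nuclear fluorescence is enumerated; a rise in nuclei with high DNA signal marks re-replication.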
MCF10A rereplic – inducers of DNA re-replication in MCF 10A breast cells. MCF 10A DNA re-replication, Hoechst nuclear intensity, 48 h. Potency, µM (highest dose often 46.1 µM), for inactives: top-dose activity, positive = re-replication, most hits filed as activators. 350,000 compounds, 2.9% hits. AID 624296; further: potency means the concentration at half of the fitted maximal effect; % of control where 0% means no effect; nearly all actives have a fitted effect of over 50% in size
KB-V1 cytotox – KB-V1 MDR subline cytotoxicity | KB-V1 MDR cells viability, CellTiter-Glo, 72 h | Potency, µM (doses to about 46.1 µM), hits mostly cytotoxic | 400,000 compounds, 3.4% hits | AID 1347076; further: potency means the concentration at half of the fitted maximal effect; on the % scale 0 is the no-effect control and ±100 the full control effect; nearly all actives have a fitted effect of over 60% in size
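Potencies derive from concentration-effect curves fitted to normalized luminescence (CellTiter-Glo) of KB-V1 cells treated for 72 h at 37 degrees C in phenol-red-free DMEM containing 10% FBS.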
DRD3 antagonist – blocks the human D3 dopamine receptor. P35462. D3R cells, DiscoveRx beta-arrestin luminescence, antagonist mode; hits give low values. max response, negative = inhibition, %. 360,000 compounds, 2.5% hits; in the data active means max response below about -50%; inconclusive means no clear call, values can overlap the other calls; further: on the % scale 0 is the no-effect control and ±100 the full control effect
Target sequence (P35462 whole entry, looked up): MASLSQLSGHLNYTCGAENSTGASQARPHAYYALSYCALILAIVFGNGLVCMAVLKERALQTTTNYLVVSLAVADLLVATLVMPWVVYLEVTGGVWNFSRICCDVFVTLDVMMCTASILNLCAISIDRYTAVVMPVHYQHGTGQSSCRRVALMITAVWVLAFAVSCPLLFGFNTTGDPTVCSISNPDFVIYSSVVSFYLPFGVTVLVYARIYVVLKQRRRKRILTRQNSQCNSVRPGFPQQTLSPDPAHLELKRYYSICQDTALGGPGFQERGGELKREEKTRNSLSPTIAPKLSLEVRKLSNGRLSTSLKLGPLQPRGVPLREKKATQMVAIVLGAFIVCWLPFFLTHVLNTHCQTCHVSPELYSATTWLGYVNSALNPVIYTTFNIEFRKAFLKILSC
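Cells plated overnight at 1500 cells/well, then exposed to library compounds with dopamine controls for 90 minutes at 37 degrees C. DiscoveRx reagent added for 30–60 minutes at room temperature; luminescence read, quantitative HTS format.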
DRD3 agonist – agonists of human D3 dopamine receptor. P35462. D3R DiscoveRx beta-arrestin cells, luminescence, 90 min. max activation, %. 410,000 compounds, 0.58% hits; in the data active means max activation above about 30%; further: 0% is about no effect
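Agonist mode: compounds and dopamine controls were applied to plated cells for 90 min at 37 degrees C after an overnight attachment at 1500 cells/well. Luminescent read-out followed 30 - 60 minutes at room temperature with DiscoveRx detection reagent.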
KB-3-1 cytotox – kills parental KB-3-1 adenocarcinoma cells; KB-3-1 viability, CellTiter-Glo ATP luminescence, 72 h; Potency, µM (doses to about 46.1 µM), hits mostly cytotoxic; 400,000 compounds, 1.4% hits; AID 1347075; further: potency means the concentration at half of the fitted maximal effect; on the % scale 0 is the no-effect control and ±100 the full control effect; nearly all actives have a fitted effect of over 60% in size
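Parental KB-3-1 viability, qHTS format: 72 h compound exposure, 37 °C; CellTiter-Glo; media-only wells and DMSO plates as controls; concentration-effect fits on corrected data.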
Starred values were filed as active, the others as inactive. Only some compounds are listed: those with a hit (about 8.9% of all), similar ones and a draw of the others. Unless noted, the call rests on the fitted dose curve; in most records, active means well fitted curve in the direction sought with a large enough effect; inconclusive means small, poorly fitted or top-dose-only effect, or another doubt; inactive means no such curve, though single readings can be large; an effect the other way counts as inactive or inconclusive.

What do the screens show for `CCc1c(C)nc2ncnn2c1N1CCCC(C(=O)NCCc2ccc(OC)cc2)C1` (configuration not stated)?
SW480 rerep: 6%; MCF10A rereplic: 4%; KB-V1 cytotox: 15µM*; DRD3 antagonist: -23; DRD3 agonist: 9; KB-3-1 cytotox: inconclusive

How did CCOc1ccc(CCN2C(=S)N([C@@H](Cc3ccccc3)CN3CCC[C@@H]3CN3C(=S)NC[C@@H]3Cc3ccc(O)cc3)C[C@@H]2CC(C)C)cc1 do in these assays?
KB-V1 cytotox: inactive; DRD3 antagonist: 0; DRD3 agonist: -2; KB-3-1 cytotox: inactive

What do the screens show for `CCC1CN(C(=O)N2CCC(C(=O)NCCc3ccc(Cl)cc3)CC2)c2ccccc2O1` (configuration not stated)?
DRD3 agonist: 5

How did Fc1ccc(-n2cc(-c3ccccc3)c3c(NC4CCCCC4)ncnc32)cc1 do in these assays?
DRD3 agonist: -4

What do the screens show for `OC(CSc1ccccc1)CN1CCN(c2ccccc2)CC1` (configuration not stated)?
SW480 rerep: -2%; MCF10A rereplic: 20%; KB-V1 cytotox: inactive; DRD3 antagonist: inconclusive; DRD3 agonist: -2; KB-3-1 cytotox: inactive

How did CSc1nc(-c2ccc(C)cc2)nc(C(Cl)Cl)n1 do in these assays?
SW480 rerep: 18%; MCF10A rereplic: inconclusive; KB-V1 cytotox: 18µM*; DRD3 antagonist: 22; DRD3 agonist: 1; KB-3-1 cytotox: 7.3µM*

How did COc1ccc(C2CC(c3cccs3)=NN2S(=O)(=O)c2ccc(C)cc2)cc1 (configuration not stated) do in these assays?
SW480 rerep: 6%; MCF10A rereplic: 14%; KB-V1 cytotox: inactive; DRD3 antagonist: -14; DRD3 agonist: -9; KB-3-1 cytotox: inactive

How did CN1/C(=C\C(=O)c2ccco2)C(C)(C)c2ccccc21 do in these assays?
SW480 rerep: 23µM*; MCF10A rereplic: inconclusive; KB-V1 cytotox: inconclusive; DRD3 antagonist: 15; DRD3 agonist: -1; KB-3-1 cytotox: 21µM*

What do the screens show for `C=CCc1cc(/C=C2/NC(=O)NC2=O)cc(OCC)c1O`?
SW480 rerep: 2%; MCF10A rereplic: 8%; KB-V1 cytotox: inactive; DRD3 antagonist: 7; DRD3 agonist: 20; KB-3-1 cytotox: inactive

Results for O=C1C(=Cc2cccn2-c2ccc(O)cc2)C(=O)c2ccccc21 ?
SW480 rerep: -5%; MCF10A rereplic: -5%; KB-V1 cytotox: inactive; DRD3 antagonist: -22; DRD3 agonist: 0; KB-3-1 cytotox: inactive

What do the screens show for `Cn1c(=O)[nH]c(=O)c2c1nc(SCCN1CCOCC1)n2Cc1ccccc1`?
SW480 rerep: 5%; MCF10A rereplic: 17%; KB-V1 cytotox: inactive; DRD3 antagonist: -70*; DRD3 agonist: -11; KB-3-1 cytotox: inactive

Results for Cc1ccccc1CNc1ccc(C(CC(N)=O)NC(=O)c2ccc(Br)cc2)cc1[N+](=O)[O-] (configuration not stated) ?
SW480 rerep: inconclusive; MCF10A rereplic: 10µM*; KB-V1 cytotox: inactive; DRD3 antagonist: -25; DRD3 agonist: -30; KB-3-1 cytotox: inactive

What do the screens show for `CNC[C@H](CC1CCCCC1)NC[C@H](CO)NCC1(c2ccccc2)CC1`?
SW480 rerep: inconclusive; MCF10A rereplic: inconclusive; KB-V1 cytotox: inconclusive; DRD3 antagonist: 12; DRD3 agonist: -28; KB-3-1 cytotox: inconclusive

What do the screens show for `CCOC(=O)c1ccc(NC(=O)Cn2ncc(Cl)c(Cl)c2=O)cc1`?
SW480 rerep: 2.6µM*; MCF10A rereplic: 2.6µM*; KB-V1 cytotox: inconclusive; DRD3 antagonist: inconclusive; DRD3 agonist: -6; KB-3-1 cytotox: inconclusive

Results for Cc1ccc(Cn2ccc(NC(=O)c3nn(C)cc3[N+](=O)[O-])n2)cc1 ?
SW480 rerep: 12µM*; MCF10A rereplic: 13µM*; KB-V1 cytotox: 10µM*; DRD3 antagonist: 29; DRD3 agonist: 2; KB-3-1 cytotox: inconclusive

How did O=C(N[C@H]1/C=C\[C@@H](O)CCCC1)OCc1ccccc1 do in these assays?
SW480 rerep: -60%; MCF10A rereplic: -2%; KB-V1 cytotox: inactive; DRD3 antagonist: -14; DRD3 agonist: -16; KB-3-1 cytotox: inactive

What do the screens show for `CC(C)CN(C)c1ccc(/C=C2\C=Cc3ccccc32)cc1`?
KB-V1 cytotox: inactive; KB-3-1 cytotox: inactive

Results for Cc1ccc(NC(=O)[C@H](NC(=O)[C@@H]2Cc3ccccc3CN2)c2ccccc2)c(C)c1 ?
SW480 rerep: -5%; MCF10A rereplic: 6%; KB-V1 cytotox: inactive; DRD3 antagonist: -23; DRD3 agonist: 0; KB-3-1 cytotox: inactive

How did COC(=O)c1cccc(C(=O)N2CCC(CO)(Cc3ccccc3Cl)CC2)c1 do in these assays?
SW480 rerep: 6%; MCF10A rereplic: -1%; KB-V1 cytotox: inactive; DRD3 antagonist: 9; DRD3 agonist: 5; KB-3-1 cytotox: inactive

Results for CCC1CCC(N2CCN(c3ccccc3F)CC2)CC1 (configuration not stated) ?
SW480 rerep: -5%; MCF10A rereplic: 27%; KB-V1 cytotox: inactive; DRD3 antagonist: -77*; DRD3 agonist: -15; KB-3-1 cytotox: inactive

What do the screens show for `Cn1nc(C(F)(F)F)c(/C=N/OC(=O)c2ccccc2)c1SCc1ccccc1Cl`?
SW480 rerep: 16µM*; MCF10A rereplic: 18µM*; KB-V1 cytotox: 12µM*; DRD3 antagonist: 38; DRD3 agonist: 1; KB-3-1 cytotox: inconclusive

Results for N#Cc1c2c(c(Nc3ccc(F)cc3)n3c1nc1ccccc13)CCCC2 ?
SW480 rerep: 7%; MCF10A rereplic: inconclusive; KB-V1 cytotox: inactive; DRD3 antagonist: -20; DRD3 agonist: -10; KB-3-1 cytotox: inconclusive

What do the screens show for `CCOc1ccccc1N1CCN(C(=O)c2cc3c(C)cc(C)cc3[nH]2)CC1`?
SW480 rerep: 21µM*; MCF10A rereplic: inconclusive; KB-V1 cytotox: 23µM*; DRD3 antagonist: 5; DRD3 agonist: 13; KB-3-1 cytotox: 18µM*

How did Cc1nc(C)c(C(=O)OCC(=O)Nc2ccc(C)c(C)c2)s1 do in these assays?
KB-V1 cytotox: inactive; DRD3 antagonist: -9; DRD3 agonist: -10; KB-3-1 cytotox: inactive

How did Cc1ccc(Cn2nnnc2CN2CCC(NC(=O)c3ccc(Br)cc3)CC2)cc1 do in these assays?
SW480 rerep: -3%; MCF10A rereplic: 3%; KB-V1 cytotox: 18µM*; DRD3 antagonist: -65*; DRD3 agonist: 1; KB-3-1 cytotox: inactive

How did CCOc1ccc(-n2c(SCC(=O)N3CCC(C)CC3)nc3c([nH]c4ccccc43)c2=O)cc1 do in these assays?
KB-V1 cytotox: inactive; DRD3 agonist: -7; KB-3-1 cytotox: inactive

What do the screens show for `N#Cc1c(NC(=O)CSc2ncccn2)oc(-c2ccccc2)c1-c1ccccc1`?
SW480 rerep: -9%; MCF10A rereplic: 18%; KB-V1 cytotox: inconclusive; DRD3 antagonist: -23; DRD3 agonist: 3; KB-3-1 cytotox: inactive
